Reference: PubChem BioAssay AID1347056 (Sanford-Burnham Center for Chemical Genomics, 2019)
The campaign covered roughly 360,000 compounds. About 3,600 (1%) were called active.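 How the source made its calls: active means compounds whose plate-normalised and pattern-corrected inhibition of the luciferase reporter signal at the single screening dose is 50% or more; inactive means the rest.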 Only a selection was taken, and actives are over-represented in it overall.

Test: TROY pathway blockers in reporter cells – Q293 LMP1-TROYcd cells, NF-kB luciferase, uHTS, primary screen (AID 1347056)
Details: 4 h, at 10 µM, hits give high values

inhibition, inactive:
COC(=O)CNc1nc(Cl)nc(N2CCC(C)CC2)n1 6.46%, COc1ccc(C2/C(=C(/O)c3ccc4c(c3)CC(C)O4)C(=O)C(=O)N2Cc2ccncc2)cc1 (centres undefined) -12.1%, CC(C)(C)OC(=O)NCCCCCC(=O)N/N=C/c1coc2ccccc2c1=O -22.3%, COc1ccc(NC(=O)CSCc2ccc([N+](=O)[O-])cc2)cc1OC -16.9%, COc1ccc(-c2oc(/N=C/N3CCCC3)c(C#N)c2-c2ccc(OC)cc2)cc1 -5.76%, Cc1ccnc(NC(=O)CCNS(=O)(=O)c2ccc(C)c(C)c2)c1 29.5%, O=C(O)c1cc(S(=O)(=O)N(Cc2ccccc2)c2cccc(C(F)(F)F)c2)ccc1Cl 3%, O=C(O)c1cc(S(=O)(=O)N2CCCCCC2)c(Cl)cc1Cl 0.33%, COC(=O)C1(S(=O)(=O)C2(C(=O)OC)CCCC2)CCCC1 10.4%, CC(C)(C)NC(=O)c1ccc(Cn2cc(C(F)(F)F)ccc2=O)cc1 9.78%, CCCNC(=O)C(=O)Nc1cc2c3c(c1)CCC(=O)N3CCC2 -5.66%, CC1COc2ccccc2N1C(=O)c1cccnc1Cl (centres undefined) 8%, CN(C)/C=C(\C#N)C(=O)c1cccnc1Oc1ccc(F)cc1F -7.14%, COc1cccc(-c2cnc3c(NC(C)=O)cc(-c4cccc(NC(C)=O)c4)cn23)c1 12.8%, Cc1ccc(S(=O)(=O)N(CC(O)CN2C(=O)NC(C)(C)C2=O)c2cccc([N+](=O)[O-])c2)cc1 (centres undefined) 4.48%, O=C(CCc1[nH]c2ccccc2c1Sc1ccccc1)N(CCO)CCO 7.74%, O=C1N[C@H](Cc2c[nH]c3ccccc23)COC(=O)[C@H](Cc2ccc(F)cc2)C/C=C\C[C@H]1CC(=O)N(CCO)Cc1ccccc1 19%, COc1cc2c(cc1OC)CN(C(=O)c1cc(S(=O)(=O)N3CCCCC3)ccc1Cl)CC2 -16.5%, Cc1ccccc1NC(=O)C(C)c1ccc(-c2ccccc2)c(F)c1 (centres undefined) -1.18%, O=C(/C=C/c1ccc(Cl)cc1)N1CCN(c2ccccc2[N+](=O)[O-])CC1 9.62%, CC(=O)c1c(C)[nH]c(C(=O)OCC(=O)Nc2c(C)cccc2C)c1C 14.6%, COc1cccc(-c2nnc(NC(=O)c3ccc(S(=O)(=O)N(CC(C)C)CC(C)C)cc3)o2)c1 12.8%, Cc1cccc(C(=O)OC(C)CN2CCCC2)c1 (centres undefined) 17.2%, O=C(CC1CCCCC1)NCc1ccc(F)cc1 -30.5%, CC(Oc1ccccc1)C(=O)Nc1oc(-c2ccco2)c(-c2ccco2)c1C#N (centres undefined) 14.3%, CC(=O)Nc1cncc(-c2ccccc2CO)n1 -15.3%, CC(=O)c1cccc(-c2cnc3c(NC=O)cc(-c4cccc(C(=O)N(C)C)c4)cn23)c1 -8.12%, C/C(CC(=O)Nc1ccc(C)cc1C)=N\NC(=O)C(C)C 7.58%, CCO[C@@H]1OC(C(=O)N2CCOCC2)=C[C@H](C)[C@H]1CCCO -7.92%, CCc1c(O)cc2n(c1=O)-c1ccccc1C2(C)C 4.14%, CCOc1ccc(C(=O)Nc2cc(Cl)ccc2-n2cncn2)cc1OC -3.58%, CN1c2ccc([N+](=O)[O-])cc2C(C)(C)C12C=Cc1cc(C(=O)O)ccc1O2 (centres undefined) 4.3%, Cc1cc(Cl)c(S(=O)(=O)NCC2CCCO2)cc1OCC(N)=O (centres undefined) -1.29%, Cc1cccc(C(=O)Nc2ccccc2-c2nnn(CC(=O)Nc3ccc4c(c3)OCCO4)n2)c1 6.18%, COCCNC(=O)CN1C(=O)CSc2ncccc21 -20.5%, Cc1ccc(NC(=O)Nc2ccc3oc(C)nc3c2)cc1 -27.6%, COc1cc(C(=O)OCC(=O)N(CC(C)C)C2CCS(=O)(=O)C2)ccc1OCC(C)C (centres undefined) 6.44%, COc1ccc(CCNC(=O)c2ccccc2-c2ccccc2C(=O)O)cc1OC -8%, CCNc1nc(NC(C)C)nc(N2CC(=O)N(CC(=O)OCC)C2=N)n1 19.4%, COc1cccc(-c2nn(-c3ccccc3)cc2/C=C(\C#N)C(=O)NCCCn2ccnc2)c1 -24.5%, COc1ccc(OC)c(Nc2nc3ccccc3n3cnnc23)c1 -14.2%, Cc1cc(C(=O)COc2ccccc2Cl)c(C)n1C1CC1 -42.6%, COCCN(Cc1cc2cc3c(cc2nc1Cl)OCO3)C(=O)c1cccc(C)c1 19.8%, CC1=NN(C(=O)CCCc2ccccc2)C(O)(C(F)(F)F)C1 (centres undefined) 6.41%, CN(Cc1ccc(F)cc1)C(=O)CN1C(=O)c2ccccc2S1(=O)=O -51.1%

inhibition, active:
CCOC(=O)C(=Cc1ccccc1)C(=O)c1ccccc1 55%, O=C(Nc1cccc(S(=O)(=O)Nc2ccc(Cl)cc2)c1)c1ccc2c(c1)OCCO2 56.2%, COc1nc(NC2CCCCC2)nc(N2CCCCCC2)n1 51.7%, CCOc1cc(/C=C(/C#N)c2ccc(Cl)cc2)cc(Cl)c1OCC(=O)O 70.8%, Cc1ccc(N/C=C/C(=O)c2ccccc2)cc1C 56.6%, O=C1c2ccccc2C(=O)N1CCC#Cc1ccc2cc(C3(O)CCCCC3)oc(=O)c2c1 64.8%, O=C(N/N=C/c1ccc(OC(=O)c2ccccc2Cl)cc1)c1ccc(O)cc1 54.5%, COc1cccc(C(=O)OCc2cc(=O)oc3c(C)c(C)ccc23)c1OC 54.5%, Cc1cc(Cl)c(S(=O)(=O)Nc2ccc3c(c2)OCCO3)cc1OCC(N)=O 77.5%
